Hits are enriched below; roughly 2.8% of the tested compounds scored in any of these assays.
GLS inh – blocks human kidney-isoform glutaminase activity. O94925. Potency, µM (titrated, usually from 45.5 µM), for the others: at the top dose activity change, negative = inhibition, most hits filed as inhibitors. 410,000 tested, 0.21% active. AID 624170. GLS enzymatic activity, qHTS titration; further: potency means the concentration at half of the fitted maximal effect; on the % scale 0 is the no-effect control and ±100 the full control effect
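hKGA; 45 mM KH2PO4 pH 8.2 + 0.02% Tween-20; cpd via pin tool; 1 mM Gln soln; GluOx/HRP/Amplex Red; RT 30 min; fluor. t0 & final.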
KCNH2 3.1 inh – inhibitors of human KCNH2 3.1 potassium channel isoform | activity change, % (tested at about 1.8 µM) | 340,000 tested, 0.95% active | U2OS KCNH2 3.1, thallium flux FluxOr; hits give low values | AID 720553;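 active means maximum activity change below -70%; inconclusive means maximum activity change from -70% to -50%; inactive means maximum activity change above -50%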;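 further: thallium influx rate constant from kinetic fluorescence after stimulation buffer; on the % scale 0 is the no-effect control and ±100 the full control effect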
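Kinetic fluorescence (2 min after stimulation buffer) measures Tl+ influx through KCNH2 3.1 expressed by viral transduction in U2OS cells; the rate constant is normalized against DMSO controls serving as positive and negative references.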
HEK293 tox – cytotoxic in the GLP-1 receptor inverse agonist counter-screen. HEK293 cAMP-luciferase reporter cells, luminescence, 24 h. Potency, µM (top dose mostly 38.3 µM), inactives show top-dose activity change, negative = inhibition, hits mostly inhibitors. 410,000 tested, 0.13% active;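 further: loss of luciferase light is scored as toxicity; potency means the concentration at half of the fitted maximal effect; on the % scale 0 is the no-effect control and ±100 the full control effect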
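To flag toxic compounds, the library was rerun on cells for 24 hr at 37 deg C and 5% CO2. Viability-linked luminescence was captured 12 min after adding luciferase detection reagent.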
GLP-1R inv ag – inverse agonists of human GLP-1 receptor. P43220. HEK293 GLP-1R CRE-luciferase, luminescence, 24 h; GLP-1R form is constitutively active. Potency, µM (series often up to 38.3 µM), for inactives: top-dose activity change, negative = inhibition, hits mostly inhibitors. 410,000 tested, 1.6% active. AID 624417; further: potency means the concentration at half of the fitted maximal effect; on the % scale 0 is the no-effect control and ±100 the full control effect; nearly all actives have a fitted effect of over 55% in size
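qHTS in 1536-well format: reporter HEK293 cells expressing constitutive GLP-1R activity in DMEM + 10% Nu serum, 24 hr with compounds at 37 deg C, luminescence read after 12 min with detection reagent.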
GLP-1R agonist – GLP-1 receptor (human) agonism; P43220; HEK293 GLP-1R CRE-luciferase, luminescence, 4-6 h; cells express a hypersensitive GLP-1R form; Potency, µM (series often up to 45.6 µM), without a hit: at the highest dose activation, most hits filed as activators; 380,000 tested, 0.007% active; AID 624172; further: potency means the concentration at half of the fitted maximal effect; % of control where 0% means no effect
hERG WT inh – KCNH2 (human, wildtype) channel inhibition. Q12809. U2OS, BacMam KCNH2, thallium flux FluxOr; hits give low values. activity change, % at 1.84 µM. 340,000 tested, 0.37% active;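 active means maximum activity change below -70%; inconclusive means maximum activity change between -70% and -50%; inactive means maximum activity change above -50%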; further: on the % scale 0 is the no-effect control and ±100 the full control effect
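U2OS cells were transduced with wild-type KCNH2 virus (2.03 x 10^8 / mL) for 4 h at room temperature, then cultured overnight at 37 C. Thallium flux was read with FluxOr dye. Rate constants were normalized to DMSO controls.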
* marks the source's active call; other numbers are inactive results; ? = inconclusive; nt = no result shown. Unless noted, the call rests on the fitted dose curve; in most records, active means well fitted curve in the direction sought with a large enough effect; inconclusive means small, poorly fitted or top-dose-only effect, or another doubt; inactive means no such curve, though single readings can be large; an effect the other way counts as inactive or inconclusive.

SMILES	GLS inh	KCNH2 3.1 inh	HEK293 tox	GLP-1R inv ag	GLP-1R agonist	hERG WT inh
CN(C1=C(N2CCOCC2)C(=O)c2ccccc2C1=O)c1ccccc1	2.5%	5.3	?	10µM*	-12.9%	-3.0
COc1ccccc1NC(=O)c1c(C)cc(C)nc1SCC(=O)Nc1cccc(C)c1	4.6%	nt	-1.9%	?	nt	nt
CC(C)C(NC(=O)c1ccco1)C(=O)NCC(c1ccco1)N1CCCCC1 (centres undefined)	4.6%	9.8	-0.2%	2.9%	-3.2%	0.1
COc1ccc(C(c2c(O)ccc3ccccc23)N2CCOCC2)c(OC)c1 (centres undefined)	-4.9%	-6.4	?	10µM*	0.6%	2.2
CCOC(=O)CCC(=O)Nc1ccc(S(=O)(=O)N2CCc3ccccc32)cc1	-1.4%	19.5	6.5%	8.8%	-3.2%	-23.9
CCN(Cc1nc(-c2ccc(OC)c(OC)c2)no1)C(=O)c1ccoc1C	-3.9%	-11.4	-2.5%	76.0%	17.6%	0.8
Cn1c(=O)oc2cc(S(=O)(=O)N3CCCC(C(=O)NCCc4ccccc4)C3)ccc21 (centres undefined)	-1.4%	nt	-0.8%	16.4%	0.9%	nt
O=C(c1ccc(Cl)cc1)c1cc([N+](=O)[O-])ccc1N1CCOCC1	0.0%	5.6	?	?	26.2%	11.4
CCOc1ccc(CCNC(=O)CN2CCN(Cc3ccc(Cl)cc3)C2=O)cc1OCC	7.2%	nt	-14.0%	-4.8%	0.4%	nt
C#Cc1cccc(C(=O)N(Cc2cccnc2)CC2CCCN(C3CCCCC3)C2)c1 (centres undefined)	-6.5%	-19.4	-26.1%	0.0%	-2.8%	0.3
O=C(NNc1ccc([N+](=O)[O-])cc1)c1ccccc1Cl	-7.1%	-8.9	0.8%	1.78µM*	-3.0%	-2.6
CCOC(=O)C1(Cc2cccc(OC)c2)CCN(Cc2cccn2-c2nccs2)CC1	8.7%	-100.9*	-29.1%	?	11.3%	-82.6*
COc1ccc(CCNC(=O)CCn2c(=O)c3ccccc3n(CC(=O)Nc3ccccc3F)c2=O)cc1OC	3.4%	nt	4.0%	23.9%	-0.4%	nt
CC(C)CCNC(=O)Nc1ccc2c(c1)N(C)C(=O)c1ccccc1S2	-2.2%	nt	?	?	nt	nt
S=C(Nc1ccc(Nc2ccccc2)cc1)NC1CCCCCC1	-3.3%	-24.0	-7.6%	5.01µM*	4.7%	-2.8
COc1ccc(N2CCN(C(c3ccccc3)c3nnc(-c4ccccc4Cl)o3)CC2)cc1 (centres undefined)	2.0%	nt	0.0%	?	nt	nt
COc1ccccc1C(=O)Nc1cc2c(cc1C(=O)O)OCCCO2	-7.6%	-79.6*	0.8%	18.2%	-3.0%	-1.7
Cc1ccc(N(Cc2ccccc2)C(=O)c2cc(S(=O)(=O)N3CCOCC3)ccc2C)cc1	0.7%	-7.0	?	?	2.5%	-33.7
O=C(c1cc(S(=O)(=O)N2CCOCC2)ccc1F)N(CCc1ccccc1)Cc1ccccc1	-0.1%	-17.1	-2.6%	10µM*	6.3%	0.4
COc1ccc(C[C@H]2CN3C(=NC[C@@H]3C(C)C)N2CCNC(=O)c2ccc(C)c(Br)c2)cc1	1.5%	-100.4*	?	?	3.9%	-114.5*
COc1ccc(-c2cccc(C3CC=CC4C3C(=O)N(Cc3ccccc3)C4c3ccc(C(F)(F)F)cc3)c2)cc1 (centres undefined)	8.9%	-26.9	11.1%	?	-1.5%	1.2
Cc1ccc(NNC(=O)C(O)(c2cccc(C(F)(F)F)c2)c2cccc(C(F)(F)F)c2)cc1	17.2%	-0.4	?	3.16µM*	-28.7%	19.5
C#Cc1ccc(CN2CCC(Oc3cc(C(=O)NC4CC4)ccc3OC)CC2)cc1	6.3%	-103.4*	-4.0%	-3.8%	13.8%	-99.4*
O=C(N/N=C1\CCCc2c1[nH]c1ccc(Cl)cc21)c1ccncc1	-4.5%	24.8	?	7.08µM*	0.2%	-2.8
COc1ccc(Sc2ccc(NC(=O)c3ccccc3Cl)cc2C#N)cc1	-5.3%	-28.2	?	12.6µM*	2.4%	1.3
SMILES	GLS inh	KCNH2 3.1 inh	HEK293 tox	GLP-1R inv ag	GLP-1R agonist	hERG WT inh
COc1ccccc1CN(C)CC(=O)NC1CCCc2ccccc21 (centres undefined)	-0.3%	4.3	-2.4%	?	13.4%	19.4
COc1ccc(COC(=O)c2ccc(Cl)c(S(=O)(=O)N3CC(C)OC(C)C3)c2)cc1 (centres undefined)	-0.7%	-2.7	5.0%	8.91µM*	3.9%	7.9
CCOC(=O)c1cccc(N2C(=O)C3C4C=CC(CC4)C3C2=O)c1 (centres undefined)	6.8%	8.7	-6.4%	3.16µM*	4.4%	9.4
O=[N+]([O-])c1ccc(N2CCN(Cc3ccccc3)CC2)c(S(=O)(=O)N2CCOCC2)c1	-2.5%	-73.0*	-3.4%	?	-15.0%	-43.2
Cc1c(CC(=O)NCc2ccccc2)c(=O)oc2c(C)c(O)ccc12	2.9%	nt	37.0%	?	nt	nt
COc1ccc(CCNC(=O)Cc2c(C)c3c(cc(C)c4c(C)coc43)oc2=O)cc1	6.8%	nt	-3.9%	8.4%	nt	nt
CCOCC(O)CNc1ccccc1 (centres undefined)	3.6%	-3.6	1.1%	0.2%	10.0%	7.1
CCN(CC(=O)Nc1c(F)cccc1F)C(=O)c1cc(-c2cccs2)nn1-c1ccccc1	2.0%	-0.3	?	10µM*	-17.2%	-5.8
C/C(=N\NC(=O)c1nnn(-c2nonc2N)c1-c1cccs1)c1ccc(O)cc1	10.6%	-13.6	-20.6%	7.94µM*	-1.5%	-1.3
Cc1nn2cc(-c3ccc(OC(C)C)cc3)nc2s1	-18.4%	nt	0.8%	?	nt	nt
COc1ccccc1-c1cc2nc(C)c(CCC(=O)Nc3ccc(Br)c(C)c3)c(C)n2n1	-6.9%	nt	0.4%	9.1%	-0.6%	nt
Cc1ccc(N2CCCC2=O)cc1S(=O)(=O)N1CCOCC1	-15.7%	-2.5	-7.1%	10.4%	7.6%	-9.4
CCOC(=O)C1(CCOc2ccccc2)CCN(Cc2cccc3c2OCO3)CC1	6.5%	-26.1	-2.1%	?	8.0%	35.2
CCC(=O)N1CCc2cc(CNS(=O)(=O)c3ccc(NC(=O)CC(C)C)cc3)ccc21	0.9%	nt	-9.1%	?	nt	nt
COc1ccc2[nH]c3c(=O)n(CCCCC(=O)NCCN4CCCC4)c(=S)[nH]c3c2c1	-3.7%	5.4	0.7%	5.3%	7.2%	5.6
CSc1ccc(OC2CCN(Cc3ccccc3)CC2)cc1	3.7%	-89.2*	13.7%	?	6.7%	?
COc1ccc(-c2csc3nc(C(C)(C)C)oc(=O)c23)cc1OC	-10.3%	2.7	0.7%	2.5%	13.9%	-0.7
CCN1C(=O)/C(=C/c2nc3ccccc3c(=O)n2-c2ccccc2)c2ccccc21	-2.2%	-4.6	-15.9%	2µM*	0.8%	?
CCc1ccc(-n2c(C)nc3cc(C(=O)NCCc4ccccc4)ccc32)cc1	0.6%	nt	-18.4%	?	nt	nt
CCOCCCN(C)C1CCN(C(=O)c2oc3ccccc3c2NC(=O)COc2ccc(F)cc2)CC1	11.2%	-100.2*	4.5%	-26.8%	-1.0%	-42.3
